Screening data as filed in PubChem.
NCOA3 inh = inhibits human SRC3 coactivator; Q9Y6Q9; HEK293 GAL4-SRC3 luciferase reporter, luminescence; inhibition, % at 3.6 µM; actives 0.17% (n = 360,000); AID 588352;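 active = inhibition above a per-campaign cutoff, the mean of all compounds plus 3 SD, cut at about 60% in these data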;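 note: 0% = DMSO-treated cells and 100% = gossypol-treated cells at 36 µM; higher means less SRC3-driven luciferase light from the GAL4 reporter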
NR2F2 inh = inhibitors of human COUP-TFII (NR2F2); P24468; HEK293T NGFI-A luciferase reporter, luminescence; inhibition, % at 8.6 µM; actives 0.7% (n = 370,000); AID 686940;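 active = inhibition above a per-plate cutoff, mean inhibition of test wells between control levels plus 3 SD, cut at about 38% in these data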;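 note: cells cotransfected with COUP-TFII expression vector driving the NGFI-A reporter; 0% = median of COUP-TF2 test wells and 100% = reporter-only cells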
Gli-Sufu block = blocks Gli-Sufu signaling in a luciferase reporter | Sufu-KO-LIGHT fibroblasts, Gli luciferase reporter luminescence | inhibition, % at 5 µM | actives 0.74% (n = 340,000);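 active = inhibition above about 55%, limit read from the data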;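 note: 0% = DMSO-treated cells and 100% = wells with medium but no cells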
LRH-1 inv ag = suppresses constitutive activity of human LRH-1; inhibition, % at 3.6 µM; HEK293T StAR-luciferase reporter, LRH-1 transfected, 24 h; actives 0.13% (n = 360,000);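 active = inhibition above the mean inhibition of all tested compounds plus 3 SD, cut at about 73% in these data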;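 note: 0% = DMSO wells and 100% = reporter-only cells lacking LRH-1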
SRC2 inh = inhibits human steroid receptor coactivator 2 | HEK293 GAL4-SRC2 luciferase reporter, luminescence | actives 0.17% (n = 370,000) | Q15596 | inhibition, % at 9 µM;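 active = inhibition above the mean inhibition of all tested compounds plus 3 SD, set per campaign, cut at about 52% in these data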;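 note: 0% = DMSO treated cells and 100% = cells given Gossypol at 36 µM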
NCOA1 inh = inhibits human SRC1 coactivator; Q15788; HEK293 GAL4-SRC1 luciferase reporter, luminescence; inhibition, % at 3.6 µM; actives 0.12% (n = 360,000); AID 588354;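 active = inhibition above the campaign mean plus 3 SD, with each screening campaign given its own cutoff, cut at about 60% in these data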;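 note: 0% = DMSO treated cells and 100% = gossypol at 36 µM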
Gli antag conf = Gli-SUFU antagonism confirmation, single concentration | shares compounds with Gli-Sufu block | Sufu-KO-LIGHT cells, Gli luciferase reporter, luminescence | inhibition, % at 5 µM | actives 40% (n = 2,500) | AID 602428;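 active = mean inhibition at 5 µM reaching about 45%, limit read from the data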;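 note: plate controls were DMSO-treated cells for no effect and wells lacking cells for full effect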
Gli cytotox = cytotoxicity counter-screen for Gli-SUFU antagonists; shares compounds with Gli-Sufu block; Sufu-KO-LIGHT cells cytotoxicity, ATP luminescence; cytotoxicity, % at 5 µM; actives 32% (n = 2,500); AID 651994;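 active = mean cytotoxicity at 5 µM above about 25%, limit read from the data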;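 note: cells exposed to compound overnight for roughly 16 to 18 hours; plate controls were DMSO wells with cells for no effect and medium without cells for full effect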
Wnt3a counter = inhibits Wnt3a reporter, counter-screen for Gli-SUFU antagonists. shares compounds with Gli-Sufu block. Wnt-LIGHT cells, Wnt3a-driven luciferase reporter, luminescence. inhibition, % at 6.25 µM. actives 20% (n = 2,500);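 active = mean inhibition above about 25%, limit read from the data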
Starred values were filed as active, the others as inactive; · = no result given. This is a sample that favours compounds with a hit; in the whole collection about 1.3% have one here.

SMILES | NCOA3 inh | NR2F2 inh | Gli-Sufu block | LRH-1 inv ag | SRC2 inh | NCOA1 inh | Gli antag conf | Gli cytotox | Wnt3a counter
CCc1ccc2c(c1)CCCN2C(=O)c1ccccc1C(=O)O | -3 | 4 | 51 | 10 | 9 | -29 | 27 | 1 | -60
Cc1cc(-n2c(SCc3ccccc3F)nc3n[nH]c(C)c3c2=N)ccc1Cl | -1 | 7 | 53 | -15 | -20 | -2 | 25 | 5 | -38
Cc1cc2c(cc(C(=O)OCC(=O)NCc3cccs3)n2C(C)C)o1 | -8 | · | 50 | 12 | · | -2 | 31 | 56* | -36
COCCNc1nc2c(c(=O)n(C)c(=O)n2C)n1Cc1cccc(C(F)(F)F)c1 | -1 | 9 | 68* | 6 | -3 | 0 | 71* | 29* | 28*
CCCn1c2c(c(=N)c3c1CCC3)CCCC2 | 14 | 25 | 61* | 60 | 20 | 24 | 60* | 19 | 2
COc1cccc(NC(=O)CNC(=O)[C@@H]2Cc3ccccc3CN2C(=O)OC(C)(C)C)c1 | 1 | 6 | 65* | -6 | 8 | 9 | 24 | 9 | -27
O=C(N[C@H](C(=O)N1CCC[C@H]1C(=O)NCCc1ccccc1Cl)c1ccccc1)c1cccs1 | · | 3 | · | · | -10 | · | · | · | ·
Cc1ccc(-c2nc(N)sc2CC(=O)OCC(=O)NCCC(C)C)cc1 | -1 | 14 | 58* | -9 | -22 | 12 | 12 | 16 | 31*
O=C(N[C@H]1CCCc2c1cnn2-c1ccc(F)cc1F)c1ccccn1 | · | -18 | · | · | · | · | · | · | ·
COc1ccc(NC(=O)CSc2nc3ccccc3c(=O)[nH]2)cc1S(N)(=O)=O | -28 | -34 | 57* | -21 | 6 | 1 | 2 | -9 | -16
COc1cc2c(c(OC)c1OC)-c1ccc(SC)c(=O)cc1C(NC(=O)C(F)(F)F)CC2 (centres undefined) | 10 | -61 | 51 | 32 | 15 | -15 | 60* | 61* | 41*
O=C(NC1CCCCN(Cc2cccc(Cl)c2)C1=O)c1cccc([N+](=O)[O-])c1 (centres undefined) | · | 15 | · | · | -14 | · | · | · | ·
COc1ccc(CNCCc2ccc(Cl)cc2)cc1OCc1ccccc1 | 5 | · | 53 | 12 | · | -22 | 29 | 6 | 5
Cc1nc2ccccc2nc(C)c1=NOCc1cccc(F)c1 | -157 | -31 | 66* | -64 | -72 | -69 | 21 | 6 | -21
Cc1cc(C(=O)CN2C(=O)NC(C)(c3ccccc3)C2=O)c(C)n1CC1CCCO1 (centres undefined) | 0 | · | -4 | 1 | · | 1 | · | · | ·
CC(C)(C)c1ccc(CC(=O)N2CCC2(C)C(=O)Nc2ccc3[nH]ncc3c2)cc1 (centres undefined) | -2 | -2 | · | -23 | 19 | 0 | · | · | ·
CCCC(=O)N1CCC(NS(=O)(=O)c2ccc3c(c2)CCN3C(C)=O)CC1 | · | 12 | · | · | -12 | · | · | · | ·
CC(C)(C)C(=O)NC(=S)Nc1ccccc1C(=O)NC1CCCCC1 | -29 | -3 | 76* | -7 | 0 | 8 | 21 | 46* | -21
COc1ccc2cc(C(=O)NCc3ccccc3)[nH]c2c1 | -15 | 14 | 51 | -44 | -22 | -12 | 31 | 11 | -59
Oc1ccccc1-c1cc(-c2cccc(F)c2)n[nH]1 | -104 | -36 | 14 | -126 | -49 | -125 | · | · | ·
COc1ccccc1N1CCN(C(=O)c2cc3c(C)nn(-c4ccccc4)c3s2)CC1 | · | 9 | · | · | -12 | · | · | · | ·
NC(=O)c1ccc(N=Nc2c(-c3ccccc3)[nH]n(-c3ccccc3)c2=O)cc1 | · | -10 | · | · | 15 | · | · | · | ·
CC1CCCCC1NS(=O)(=O)c1ccc(S(=O)(=O)NCc2ccncc2)cc1 (centres undefined) | · | · | 67* | · | · | · | 59* | 24 | 20
O=C(C1CCCN1S(=O)(=O)c1cccc2nsnc12)N1CCN(c2ccc(F)cc2)CC1 (centres undefined) | 15 | -18 | 58* | -6 | -4 | 7 | 20 | -10 | -25
N#CCC[C@H]1CC[C@]2(CCCN(C(=O)c3ccco3)C2)O1 | · | -4 | · | · | 5 | · | · | · | ·
SMILES | NCOA3 inh | NR2F2 inh | Gli-Sufu block | LRH-1 inv ag | SRC2 inh | NCOA1 inh | Gli antag conf | Gli cytotox | Wnt3a counter
COc1cc2cc(C(=O)NCCc3c[nH]c4ccccc34)c(N)nc2cc1OC | · | 36 | · | 20 | 11 | · | · | · | ·
CCN(C(=O)[C@@H]1CC(=O)O[C@@H]1c1ccccc1)c1ccccc1 | · | 4 | · | · | -27 | · | · | · | ·
O=C(Cc1csc(Nc2nc(=S)[nH]c3ccccc23)n1)NCc1ccc(Cl)cc1 | 7 | · | · | -24 | · | -13 | · | · | ·
CN1/C(=C\C(=O)CN2C(=O)NC3(CCCCCC3)C2=O)C(C)(C)c2ccccc21 | 7 | -12 | 70* | 16 | 6 | -13 | 41 | 52* | -31
Cc1nc(C)c(-c2csc(Nc3ccccn3)n2)s1 | -98 | 3 | -47 | -120 | -21 | -54 | · | · | ·
CCCCCCCCNC(=O)C1CSCCS(=O)(=O)N1Cc1ccc(OC)cc1 (centres undefined) | · | 4 | · | · | -16 | · | · | · | ·
O=C(C[n+]1cc(-c2ccccc2)n2c1CCCCC2)c1ccc(Br)cc1 | 3 | -10 | 31 | 4 | 9 | -9 | · | · | ·
O=C(CCN1C(=O)/C(=C/c2ccccc2Cl)SC1=S)NNC(=O)c1cccnc1 | 22 | 13 | 5 | -4 | 14 | 4 | · | · | ·
O=C1CC/C=C\C[C@@H](CC(=O)N(CCO)Cc2ccccc2)C(=O)NC[C@@H](c2ccccc2)O1 | -6 | 1 | -3 | -6 | -24 | -6 | · | · | ·
Cc1ccc(-c2cc[n+](Cc3ccccc3)cc2)cc1 | 27 | 36 | 62* | 13 | 17 | 5 | 78* | 41* | 26*
O=C(CSc1nc2ccccc2n1Cc1ccccc1)NN=C/C=C/c1ccccc1 | · | -13 | · | · | 11 | · | · | · | ·
CCOC(=O)N1CCN(c2cc(=O)n(-c3ccccc3Cl)c(=O)[nH]2)CC1 | -14 | 10 | 54 | 13 | -22 | 2 | 16 | 23 | 2
